Data reported in PubChem BioAssay (NCI).
The panel holds about 83,000 compounds, 20% with a hit somewhere; the sample as a whole holds those more often.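 Assay: single dose, 48 h. Readout: percent growth (0 = no net growth; negative = cell death). Active: <10.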 Activity calls are given as the source filed them.

Test system: BT-549 breast
Assay: NCI-60 one-dose screen, 48 h (100 = growth as untreated, 0 = no growth, -100 = all killed)
Settings: 10 µM

Compound | growth
COC[C@@H](CC(C)C)N=C1N/C(=C\c2ccc3ncsc3c2)C(=O)N1C | 7.17% (active)
COc1ccccc1[C@H]1C(C(=O)c2ccc(O)cc2)C2(N[C@@H]1c1ccccc1)C(=O)Nc1ccc(Br)cc12 (some centres not stated) | 54% (inactive)
COc1ccc(C(=O)Nc2ccc(-c3ccc4c(c3)NC(=O)/C4=C\c3ccc[nH]3)cc2)cc1 | 88.5% (inactive)
O=C(Nc1ccncc1)c1ccc(-n2c(=O)[nH]c3ccccc3c2=O)cc1 | 92.6% (inactive)
O=C(NO)c1ccc(-c2nc3ccc4[nH]ncc4c3c3c2CCCC3)cc1 | -50.2% (active)

Test system: MDA-MB-435 melanoma
Assay: as above
Settings: 10 µM

Compound | growth
O=S(=O)(c1ccc(Cl)cc1)c1nc(-c2ccccc2)oc1S(=O)(=O)c1ccc(Cl)cc1 | 82.3% (inactive)
O=[N+]([O-])c1ccc(-c2nc(-c3ccccc3)c(-c3ccccc3)n2-c2ccc(S(=O)(=O)Nc3ncccn3)cc2)cc1 | 46.5% (inactive)
Cc1cc(C(F)(F)F)ccc1C(=O)Nc1sc2c(c1C#N)CCC(=O)C2 | -48.1% (active)
Cc1ccn2c(C(=O)c3ccccc3)cc(-c3cc(-c4ccc(N(C)C)cc4)c(C#N)c(N)n3)c2c1 | 78.8% (inactive)
COc1ccc2ncc(C#Cc3cncc(C(=O)Nc4ccc(CN5CCN(C)CC5)c(C(F)(F)F)c4)c3)n2n1 | -89.6% (active)
CN1CCN(Cc2ccc(C(=O)Nc3cccc(Nc4ccc5cc(O)ccc5n4)c3)cc2C(F)(F)F)CC1 | -85.5% (active)
O=C(c1ccc(Cl)cc1)C1[C@H](c2ccccc2Br)[C@@H](c2ccccc2)NC12C(=O)Nc1ccc(Cl)cc12 (some centres not stated) | -35.1% (active)
N#Cc1c(Cl)nc(SCc2ccc(F)cc2)nc1-c1ccc(F)cc1 | 99.1% (inactive)
CC1=N/C(=C\c2ccc(N(C)C)cc2)C(=O)N1CCc1ccc(S(N)(=O)=O)cc1 | 110% (inactive)
CC1(C)CC[C@]2(C(=O)O)CC[C@]3(C)C(=CC[C@@H]4[C@@]5(C)C/C(=C/c6ccncc6)[C@H](O)C(C)(C)[C@@H]5CC[C@]43C)[C@@H]2C1 | 54.8% (inactive)
Cc1ccc(/C=C/C(=O)c2ccc(NC(=O)CSc3nnc(-c4c[nH]c5ccccc45)n3-c3ccccc3)cc2)c(C)c1 | 49.5% (inactive)
COC1=C[C@]23CCC(=O)N2CCc2cc4c(cc2[C@@H]3[C@@H]1OC(=O)CCCC(C)C)OCO4 | 74.1% (inactive)
COC(=O)c1c(C(=O)OC)c2n(c1C)[C@@H]([C@@H](C)[C@H]1CC[C@H]3[C@@H]4CCC5=CC(=O)CC[C@]5(C)[C@H]4CC[C@]13C)SC2 | 22.4% (inactive)
O=C(CNc1nc(-c2ccccc2)cs1)Nc1cccc([N+](=O)[O-])c1 | -77.9% (active)
CN(C(=O)c1ccc(C(C)(C)C)cc1)c1sc2c(c1C#N)CCC(=O)C2 | 14.7% (inactive)
Cc1cc(C)nc(NS(=O)(=O)c2ccc(N/C(N)=N/c3nccc(-c4ccccc4)n3)cc2)n1 | 86% (inactive)
O=C(NO)c1ccc(Cn2ccc3c(Nc4ccccc4)ncnc32)cc1 | 9.97% (active)
Cc1noc2c(Cc3ccccc3)nn(CC(=O)N/N=C/c3ccc(Br)cc3)c(=O)c12 | 70.2% (inactive)
N#Cc1c(-c2ccc(F)cc2)nc(SCc2ccc([N+](=O)[O-])cc2)nc1N1CCOCC1 | 84% (inactive)

Compound | growth
COc1ccc(-c2ccc(/C=N/NC(=O)c3[nH]c4ccc(Br)cc4c3-c3ccccc3)s2)cc1 | 107% (inactive)
CC1(c2ccccc2)NC(=O)N(CC(=O)Nc2ccc(C(=O)/C=C/c3ccc(Cl)cc3)cc2)C1=O (configuration not stated) | -76.4% (active)
O=c1[nH]c2ccccc2cc1CSc1ccc(Nc2nccc(-c3ccc4ccccc4c3)n2)cc1 | 69.8% (inactive)
COC(=O)CC1CC1C1Cc2c(nc(N(C)S(C)(=O)=O)nc2C(C)C)-c2ccc(F)cc21 (configuration not stated) | 87.2% (inactive)
COc1ccc(CN2[C@H](C(=O)NCCCCCCC(=O)NO)Cc3c([nH]c4ccccc34)[C@H]2C2CC2)cc1 | -49.1% (active)
O=C(CSc1nnc(-c2c[nH]c3ccccc23)n1-c1ccccc1)Nc1ccc(C(=O)/C=C/c2cccc([N+](=O)[O-])c2)cc1 | 98.9% (inactive)
Cc1ccc(NCC(=O)Nn2c(COc3ccccc3)nc3ccccc3c2=O)cc1 | 92.6% (inactive)
C/C(=C\CC/C=C(\C)CC/C=C(\C)CC[C@@H](O)C(C)(C)O)CC/C=C(\C)CC[C@@H](O)C(C)(C)O | 39.5% (inactive)
CCOC(=O)N/C(=C1/OCCN1C)[P+](c1ccccc1)(c1ccccc1)c1ccccc1 | 51.5% (inactive)
COc1cccc(-c2ccc(/C=N/NC(=O)c3[nH]c4ccc(Br)cc4c3-c3ccccc3)o2)c1 | -30.7% (active)
Cn1cc(/C=N/Nc2cccc(Cl)n2)c2ccccc21 | 10.7% (inactive)
O=C(CNc1nc(-c2ccccc2)cs1)Nc1ccc(Cl)cc1[N+](=O)[O-] | -5.51% (active)
CCCCCCCCCCCCCCCCCCCC(=O)NCCc1c[nH]c2ccc(OC(=O)CCCC(=O)OCCOOCCOOCCOOCCOOCCOOCCOOCCOOCCOOCCOOCCOOCCOOCCOC)cc12 | 82.7% (inactive)
COC[C@@H](CC(C)C)N=C1N/C(=C\c2ccc3ncsc3c2)C(=O)N1C | 22.1% (inactive)
COc1ccccc1[C@H]1C(C(=O)c2ccc(O)cc2)C2(N[C@@H]1c1ccccc1)C(=O)Nc1ccc(Br)cc12 (some centres not stated) | 14.2% (inactive)
COc1ccc(C(=O)Nc2ccc(-c3ccc4c(c3)NC(=O)/C4=C\c3ccc[nH]3)cc2)cc1 | 30.4% (inactive)
O=C(Nc1ccncc1)c1ccc(-n2c(=O)[nH]c3ccccc3c2=O)cc1 | 103% (inactive)
O=C(NO)c1ccc(-c2nc3ccc4[nH]ncc4c3c3c2CCCC3)cc1 | -78.1% (active)
